Data taken from PubChem BioAssay (NCI).
Compounds without any hit were thinned out: in the full panel of roughly 83,000, 20% have a hit.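 Percent growth is the endpoint: 0 to 100 indicates growth inhibition (40 means 60% inhibition), 0 means no net growth, and negative values indicate cell death.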 Values without a mark were called inactive. The source made the active and inactive calls. How the source made its calls: active means growth percent below 10; inactive means the rest.

The compounds below were run on HL-60(TB) leukemia (assay: NCI-60 one-dose screen, 48 h (100 = growth as untreated, 0 = no growth, -100 = all killed)). Conditions: 10 µM unless noted.

Compound	growth
O=C(COc1cccc(/C=C2\Cc3ccc(Cl)cc3C2=O)c1)Nc1nccs1	62.2%
CCCC/C(CC)=N\NS(=O)(=O)c1ccc([N+](=O)[O-])cc1	92.2%
Cc1ccc(NC(=O)c2cc(NCc3cc(O)ccc3O)ccc2O)cc1	16.1%
O=C(CCCCCCc1nc2ccc(Br)cc2[nH]1)NO	2.12% (active)
COc1cc(-c2c(C#N)c(N)n3c(nc4ccccc43)c2C#N)cc(Br)c1OC	62.9%
CC(=O)ON1CCCC(P(=O)(OCCSC(=O)C(C)(C)C)OCCSC(=O)C(C)(C)C)C1=O (stereo not given)	14%
C/C(=C\CCc1ccoc1)CC/C=C(\C)CCCN1CCSCC1	73.9%
Cc1csc(Nc2nc(-c3cccc(Br)c3)nc(C(Cl)(Cl)Cl)n2)n1	9.61% (active)
CC[C@]1(O)C[C@H]2CN(CCc3c([nH]c4ccccc34)C(C(=O)OC)(c3cc4c(cc3OC)N(C)[C@H]3[C@@](O)(C(=O)OC)[C@H](OC(C)=O)[C@]5(CC)[C@@H]6C[C@@H]6CN6CC[C@]43[C@@H]65)C2)C1 (stereo not given in full)	-30.9% (active)
O=C(Nc1ccc(F)c(Cl)c1)c1n[nH]c(=O)c2ccccc12	86.2%
COc1ccc(CN2c3ccccc3Oc3ccccc32)cc1F	54.1%
CCN1C(=S)N(CC)C2C1NC(=S)N2/N=C/C=C/c1ccccc1 (stereo not given)	-22.2% (active)
CC(C)CCN(CCC(C)C)CC(=O)Nc1ccc(S(=O)(=O)c2ccc(NC(=O)CN(CCC(C)C)CCC(C)C)cc2)cc1	19.1%
C=CCN1C(=O)c2cccc3c(-c4ccc5c(c4)ncn5C4CCCCC4)ccc(c23)C1=O	25.5%
O=c1[nH]ccc2nc(N3CCC(O)CC3)nc(Nc3ccc(N4CCOCC4)cc3)c12	18.9%
CSC(SC)=C(C#N)c1nc2ccccc2s1	44.6%
COc1ccc(OC)c(/C=C/c2nc(SC)n(-c3ccc(Cl)cc3)n2)c1	65.7%
Clc1ccc(C2=NN[C@H](c3cn(-c4ccccc4)nc3-c3ccccc3)C2)cc1	100%
CS(=O)(=O)c1ccc(NC(=O)c2ccccc2)nc1	67.5%
O=C(Nc1ccccc1[N+](=O)[O-])c1ccc(Cl)c(Cl)c1	90.2%

Compound	growth
CC(=O)c1cc2ccccc2o1	102%
COc1ccc(Br)cc1NC(=O)Nc1cccc2c1ccn2Cc1ccnc(N)c1	10.5%
CC(=O)n1cc(-c2c[nH]c3ccccc23)c(-c2ccc(Cl)cc2)n1	135%
CC(C)OCC1CO1 (stereo not given)	103%
Cc1nc2ccccc2c(/C=C/c2ccccc2)c1C(=O)/C=C/c1ccccc1	23.1%
OCC1OC(n2cnc3c(NCc4ccco4)ncnc32)C(O)C1O (stereo not given)	-26.3% (active)
COc1ccc2[nH]c(-c3ccccc3)c(C=C(C#N)C#N)c2c1	-49.1% (active)
C[N+]1=C(/C=C\C=C\c2ccccc2)C(C)(C)c2ccccc21	-22.2% (active)
O=C(c1ccccc1)N(C(=O)c1ccccc1)N1CCCC1	120%
Nc1nc2c(c(-c3nc(N)nc4c3CCc3ccccc3-4)n1)CCc1ccccc1-2	105%
O=c1ccccc(-c2ccc(-c3ccco3)cc2)c1O	-30.3% (active)
Cc1ccc[n+](CC(=O)c2cccc3ccccc23)c1	96.9%
COc1ccc(-c2nc3sccn3c2/C=C/C(=O)c2cc(F)cc(F)c2)cc1	60.4%
Cn1c(=O)c2c(ncn2CCC(=O)Nc2ccc(F)cc2)n(C)c1=O	94.1%
CCN1C(=O)N(CC)C2C1NC(=S)N2/N=C/c1ccc(C(F)(F)F)cc1 (stereo not given)	78.8%
COc1cc(Cc2cc(-c3ccccc3)n[nH]c2=O)cc(OC)c1OC	53.4%
CCCCCCNC(=O)Oc1ccc(/C(=C(/C)Cc2ccc(OC)cc2)c2ccc(OCCN(C)C)cc2)cc1	47.4%
O=C(NC(=S)NNC(=S)NNc1ccccc1)c1ccccc1	0.166% (active)
CCCOC(=O)N[C@H]1CCc2c(Cl)c(OC)c(OC)c(OC)c2-c2ccc(SC)c(=O)cc21	-36% (active)
O=Nc1ccc(NC(=O)Nc2ccc([N+](=O)[O-])cc2)cc1	89.8%
